From PubChem BioAssay (NCATS)
Records with an inconclusive call do not appear. A call without a number means that no potency is given here. The source made the active and inactive calls. The call rests on the fitted dose curve; in most records, active means well fitted curve in the direction sought with a large enough effect; inconclusive means small, poorly fitted or top-dose-only effect, or another doubt; inactive means no such curve, though single readings can be large; an effect the other way counts as inactive or inconclusive.

Experiments:
[1] = qHTS to identify inhibitors of the type 1 interferon - major histocompatibility complex class I in skeletal muscle: primary screen against the NCATS Mechanism Interrogation Plate v5.0 (MIPE) Libary (AID 1347411); further: nearly all actives have a fitted effect of over 65% in size; further: potency means the concentration at half of the fitted maximal effect
How it was run: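 Seed engineered human myoblasts (HLA-B HiBit) in medium without dexamethasone containing 4 ng/ml IFN-beta; after 1 hr add compound titrations (top 46 uM final). Incubate 24 hrs at 37 C, lyse 10 min with HiBiT reagent, read luminescence.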

[2] = qHTS to identify inhibitors of the type 1 interferon - major histocompatibility complex class I in skeletal muscle: primary screen against the NCATS Pharmaceutical Collection (AID 1347407);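 further: luminescence of HiBiT knocked into endogenous HLA-B as interferon-induced MHC class I level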
How it was run: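 HLA-B HiBiT myoblasts, dexamethasone-free growth medium + 4 ng/ml IFN-b; compounds pinned 1 h after seeding, […] from 46 uM; 24 h, 37 C, 5% CO2; lytic HiBiT detection, 10 min RT, luminescence.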

[3] = target: Protein phosphatase 1D (Homo sapiens) (UniProt O15297); experiment: RapidFire Mass Spectrometry qHTS Assay for Modulators of WT P53-Induced Phosphatase 1 (WIP1) (AID 1347424); further: potency means the concentration at half of the fitted maximal effect
How it was run: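 RapidFire MS readout of dephosphorylated VEPPL-S-QETFS product, with 1 uM isotope-labelled peptide standard. Reaction: 10 nM WIP1, 2 uM phosphopeptide substrate, 5 min, room temperature, after 1 h compound preincubation; stopped with 0.5% formic acid.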

[4] = Primary qHTS for inhibitors of La Crosse Virus (LACV) - induced cell death in SH-SY5Y cells (AID 1508616);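 further: top concentration of the series differs between compounds; higher means more rescue of cells from virus-induced death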
How it was run: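 SH-SY5Y, 6000 cells/well; cpd via pin tool in DMSO; LACV 0.01 MOI; 6 d 37C 5% CO2; ATPLite, 5 min RT; luminescence normalized to ±virus DMSO controls.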

[5] = target: Protein phosphatase 1D (Homo sapiens) (UniProt O15297); experiment: Rhodamine-PBP qHTS Assay for Modulators of WT P53-Induced Phosphatase 1 (WIP1) (AID 1347425)
How it was run: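 Steps: enzyme with Rh-PBP sensor and compounds, room-temperature incubation of 1 hr, baseline read, addition of VEPPL-pS-QETFS (10 uM final), kinetic fluorescence reads at 525/598 nm. Activity equals final minus baseline signal.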

[6] = target: Calcium and integrin-binding protein 1 (Homo sapiens) (UniProt Q99828); experiment: Confirmatory qHTS for Identification of Calcium Integrin Binding Protein 1 (CIB1) Competitor (AID 1508617); details: CIB1 binding competition assay, biochemical qHTS; further: potency means the concentration at half of the fitted maximal effect; nearly all actives have a fitted effect of over 65% in size
How it was run: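 Binding competition between test compounds and fluorescent alphaIIb peptide for 1 uM CIB1-GST is monitored by FP at 480/540 nm. Final compound range is up to 114 uM; unlabeled peptide serves as reference competitor.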

Chain of Protein phosphatase 1D (Homo sapiens) (O15297 whole entry, looked up): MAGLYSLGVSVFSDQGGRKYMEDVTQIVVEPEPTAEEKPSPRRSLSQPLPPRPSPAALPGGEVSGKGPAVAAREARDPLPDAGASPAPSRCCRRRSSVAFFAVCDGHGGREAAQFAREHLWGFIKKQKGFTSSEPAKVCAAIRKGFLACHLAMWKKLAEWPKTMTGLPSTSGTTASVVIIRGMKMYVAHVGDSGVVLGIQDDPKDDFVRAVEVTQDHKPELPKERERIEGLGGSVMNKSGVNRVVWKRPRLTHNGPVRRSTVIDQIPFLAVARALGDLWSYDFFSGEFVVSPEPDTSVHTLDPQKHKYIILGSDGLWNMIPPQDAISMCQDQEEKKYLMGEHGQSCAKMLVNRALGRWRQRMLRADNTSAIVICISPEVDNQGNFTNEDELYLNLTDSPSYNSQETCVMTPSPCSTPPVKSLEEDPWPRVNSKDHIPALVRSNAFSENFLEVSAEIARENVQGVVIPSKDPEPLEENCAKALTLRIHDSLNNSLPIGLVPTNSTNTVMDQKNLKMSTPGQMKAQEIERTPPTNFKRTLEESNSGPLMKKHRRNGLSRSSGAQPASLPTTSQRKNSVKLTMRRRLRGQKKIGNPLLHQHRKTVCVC
Chain of Calcium and integrin-binding protein 1 (Homo sapiens) (Q99828 whole entry, looked up): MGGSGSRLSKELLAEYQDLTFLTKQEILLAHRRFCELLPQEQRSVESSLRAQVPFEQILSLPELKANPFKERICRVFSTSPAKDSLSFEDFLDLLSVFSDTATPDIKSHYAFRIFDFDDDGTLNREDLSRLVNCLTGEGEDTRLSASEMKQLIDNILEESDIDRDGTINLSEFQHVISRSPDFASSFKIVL

SMILES: CN1CCN(C2CCC(n3cc(-c4ccc(Oc5ccccc5)cc4)c4c(N)ncnc43)CC2)CC1 (configuration not stated)
- Potency [1]: 11.7 µM (active)

SMILES: COC(=O)N(C)c1c(N)nc(-c2nn(Cc3ccccc3F)c3ncccc23)nc1N
- Potency [1]: inactive

SMILES: CC(C)c1cc(CNc2nc(Nc3cc(C4CC4)[nH]n3)cc(N3CCN(C)CC3)n2)on1
- Potency [1]: 0.523 µM (active)

SMILES: CNC(=O)c1cc(Oc2ccc3nc(N[C@@H]4CCCC[C@H]4O)sc3c2)ccn1
- Potency [1]: inactive

SMILES: CCNC(=O)Nc1ncc(-c2cc(-c3c(C)cc(OC)cc3C)nc(-c3cnccn3)n2)s1
- Potency [1]: inactive

SMILES: CCN1CCN(Cc2ccc(NC(=O)c3ccc(C)c(NC(=O)c4cncc(-c5cccs5)c4)c3)cc2C(F)(F)F)CC1
- Potency [1]: 2.94 µM (active)

SMILES: Nc1ccc(/C=C/C(=O)NCc2cc3cc(-c4ccc(C(=O)N5CCC(F)(F)CC5)cc4)cc(-c4ccc(F)cc4)c3o2)cn1
- Potency [1]: inactive

SMILES: O=C(NCc1cccc(O)c1)Nc1nc(-c2ccncc2)cs1
- Potency [1]: 18.6 µM (active)

SMILES: CN[C@@H]1[C@H](O[C@H]2[C@H](O[C@@H]3[C@@H](O)[C@H](O)[C@@H](N=C(N)N)[C@H](O)[C@H]3N=C(N)N)O[C@@H](C)[C@]2(O)C=O)O[C@@H](CO)[C@H](O)[C@H]1O
- Potency [1]: inactive

SMILES: Cc1ccc(N)cc1O
- outcome [2]: inactive
- Potency [3]: 44.7 µM (active)
- outcome [4]: inactive

SMILES: COCCOc1cnc2ccn([C@H](C)c3nnc4c(F)cc(-c5cnn(C)c5)cn34)c(=O)c2c1
- Potency [1]: inactive

SMILES: CCOCCOC(=O)/C=C/c1ccc(OC)cc1
- outcome [2]: inactive
- Potency [3]: inactive
- outcome [5]: inactive

SMILES: O=C(O)c1ccccc1NCCc1ccccc1
- outcome [2]: inactive
- Potency [3]: inactive
- outcome [5]: inactive
- outcome [4]: inactive

SMILES: COc1cc2ncnc(Nc3ccc(F)c(Cl)c3)c2cc1NC(=O)/C=C/CN1CCCCC1
- Potency [1]: 7.39 µM (active)

SMILES: FC(F)(F)c1ccc(Nc2nc(-c3c(C(F)(F)F)nc4ccccn34)cs2)cc1
- Potency [1]: 4.66 µM (active)

SMILES: Cc1ccc(S(=O)(=O)Cc2nc(-c3ccc(C(=O)NCc4cccnc4)cc3)oc2C)cc1
- Potency [1]: inactive

SMILES: CCC(C(=O)O)c1ccc(N2Cc3ccccc3C2=O)cc1 (configuration not stated)
- Potency [3]: inactive
- outcome [5]: inactive
- outcome [4]: inactive

SMILES: CCN(CC)CCN(Cc1ccc(-c2ccc(C(F)(F)F)cc2)cc1)C(=O)Cn1c(SCc2ccc(F)cc2)nc(=O)c2c1CCC2
- Potency [6]: 35.5 µM (active)
